# Source: PubChem
# ssDAF-12 act: activates DAF-12 receptor from parasite S. stercoralis; HEK293 ssDAF-12/GRIP1 lit1-tk-luc reporter, luminescence; % of 3 µM dafachronic acid response; activation, % at 6.8 µM; 370,000 tested, 1% active;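 active means activation above the mean over all tested compounds plus 3 SD, cut at about 0.9% in these data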;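 further: 0% = DMSO-only wells and 100% = 3 µM delta7-dafachronic acid wells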
# AHR activator: human AHR activation; AID 2796; P35869; activation, % at 5 µM; AHR-responsive luciferase reporter cells, luminescence; 320,000 tested, 2.5% active; in the data active means activation above about 47%;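 further: 0% = vehicle wells and 100% = reference agonist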
# hgDAF-12 ag: hgDAF-12 agonism, primary luciferase screen | AID 687014 | HEK293 GAL4-hgDAF12 UAS-luciferase reporter, agonist luminescence; normalized to butyrate control | activation, % at 6.8 µM | 370,000 tested, 1.8% active;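 active means activation above a cutoff set at the mean of all screened compounds plus 3 SD, cut at about 10% in these data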;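 further: 0% = DMSO wells and 100% = sodium butyrate wells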
# DAX1 inh-1: inhibitors of human orphan nuclear receptor DAX1 (NR0B1) | P51843 | HEK293 Gal4-DAX1 luciferase reporter, luminescence | inhibition, % at 6.75 µM | 340,000 tested, 0.99% active | AID 504766;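 active means inhibition above the mean over all tested compounds plus 3 SD, cut at about 4.2% in these data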;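 further: 0% = DAX1-transfected cells with DMSO and 100% = empty-vector control cells with DMSO; inhibition shows as a rise in luminescence from relieved DAX1 repression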
# Target sequence (P51843 207-470 limits assumed): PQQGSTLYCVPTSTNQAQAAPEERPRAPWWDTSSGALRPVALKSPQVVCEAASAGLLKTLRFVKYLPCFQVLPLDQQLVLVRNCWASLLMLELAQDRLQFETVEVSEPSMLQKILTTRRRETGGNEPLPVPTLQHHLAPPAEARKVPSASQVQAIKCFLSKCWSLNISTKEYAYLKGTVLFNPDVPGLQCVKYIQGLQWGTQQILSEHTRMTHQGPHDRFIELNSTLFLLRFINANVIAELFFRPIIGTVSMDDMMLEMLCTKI
# DAX1 inh-2: DAX1 (NR0B1) inhibition, primary screen; HEK293T StAR-luciferase reporter, SF-1/DAX-1 repression relief; inhibition, % at 6.8 µM; 370,000 tested, 1.1% active; AID 652010;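 active means inhibition above the mean over all tested compounds plus 3 SD, cut at about 3.6% in these data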;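 further: 0% = DAX-1 cells with DMSO and 100% = cells lacking DAX-1 with DMSO; higher inhibition means more luminescence from relief of DAX-1 repression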
# hcDAF-12 act: H. contortus DAF-12 activation, primary screen | activation, % at 6.8 µM | 370,000 tested, 1.4% active | AID 652067 | HEK293 hcDAF-12 lit1-tk-luc reporter, luminescence; 0% DMSO, 100% Δ7-dafachronic acid;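 active means activation above the mean of all tested compounds plus 3 SD, cut at about 5.5% in these data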;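 further: 100% = response to 3 µM Δ7-dafachronic acid high control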
# * marks the source's active call; other numbers are inactive results; . = no result given. Rows were chosen to be rich in hits. Some 5.7% of all compounds tested hit in one or more screens of this group.
SMILES,ssDAF-12 act,AHR activator,hgDAF-12 ag,DAX1 inh-1,DAX1 inh-2,hcDAF-12 act
Cc1ccccc1/C=C/c1nc2ccccc2c(=O)[nH]1,-0.2,70.2*,11.1*,1.2,2.9,4.3
O=C(O)CSc1nnc(NC(=O)c2ccc3c(c2)OCO3)s1,-1.8,-9.1,-0.6,-1.7,0.1,-0.4
O=C(Nc1cccc(S(=O)(=O)N2CCCCC2)c1)C1=NN(c2ccccc2)C(=O)CC1,-0.3,29.8,-1.7,0.3,-0.9,4.7
CCOc1ccc(NC(=O)N(C2CCCCC2)C(C)c2ccncc2)cc1 (configuration not stated),1.6*,-2.7,0.8,-0.3,-0.4,2.7
Cc1ccc(N(C(=O)CNC(=O)c2ccco2)C(C(=O)NC2CCCC2)c2cccnc2)cc1C (configuration not stated),-0.9,3.1,-1.1,4.3*,-0.5,-0.6
CCOC(=O)/C(=C/c1cn(C)c2ccccc12)NC(=O)c1ccccc1,-0.9,49.3*,3.0,0.2,0.5,3.7
CCNC(=O)C(=O)Nc1ccc([N+](=O)[O-])cc1,-0.3,-2.5,-0.8,4.7*,-0.2,-2.1
CCOc1ccccc1NC1=C(Cl)C(=O)N(c2ccc(OC)cc2)C1=O,-0.1,2.4,6.3,2.1,-1.8,-1.0
Cc1ccc(SCCC(=O)OCC(=O)Nc2ccc(S(N)(=O)=O)cc2)cc1,-1.4,-2.2,2.2,2.4,-0.3,-0.3
CCCCNc1c(-c2ccc(SC(C)CC)cc2)nc2cnccn12 (configuration not stated),.,48.2*,.,0.8,.,.
CC(=O)c1ccc(N2CCN(C(=O)c3cc4c(s3)CCCC4)CC2)cc1,-0.4,1.2,2.1,-1.3,2.2,-1.1
C[C@@H]1CN([C@H](C)CO)C(=O)CCCn2nncc2CO[C@H]1CN(C)C(=O)Nc1ccc2c(c1)OCCO2,1.5*,.,6.7,.,0.4,5.4
O=C(CNC(=O)c1ccco1)Nc1ccc(N2CCCCCC2)cc1,-1.1,7.0,10.0,4.7*,0.9,0.1
Cc1ccc(CNCc2cccnc2)s1,-0.8,2.1,-1.9,1.0,0.5,-0.7
O=C(c1cccs1)N1CCN(c2nc3ccc([N+](=O)[O-])cc3s2)CC1,-0.6,-2.5,1.7,0.9,2.2,0.6
NS(=O)(=O)c1ccc(NC(=O)CN2C(=O)C3C4C=CC(C4)C3C2=O)cc1 (configuration not stated),-0.9,-2.0,-1.2,5.5*,0.7,-1.0
CC(C)(C)c1csc(N/N=C/c2ccc(O)cc2)n1,-0.2,72.3*,0.3,-0.9,0.5,4.7
Nc1nc2ccc(C(=O)Nc3ccc(N4CCOCC4)cc3)cc2s1,-1.0,6.7,7.2,0.8,1.4,0.8
Cc1ccc2c(c1)c(C)c(C)n2CC(O)Cn1nc(C)cc1C (configuration not stated),-1.0,60.8*,0.0,0.3,0.4,-1.4
COc1cc2ccccc2cc1C(=O)Nc1ccc(Cl)cn1,-0.3,52.5*,5.2,0.9,0.3,3.0
COc1ccc(NC(=O)C2C3CCC4C(CCC32)C4(Cl)Cl)cc1 (configuration not stated),-1.3,1.8,-0.7,0.0,0.8,-0.9
O=C(/C=C/c1ccc(Cl)cc1)NC(=S)Nc1ccccc1C(=O)O,-1.2,0.1,-3.7,-1.4,-0.6,0.1
O=C(c1ccc2snnc2c1)N1CCCC1,-1.0,2.6,-2.4,-0.2,0.0,-1.2
O=C(Nc1nc(-c2ccccc2)cs1)c1cccnc1,-1.2,-4.3,0.9,0.0,0.3,-2.0
Cc1ccccc1NC(=O)COC(=O)/C=C/c1cn(-c2ccccc2)nc1-c1cccnc1,1.1*,2.9,-0.4,0.3,-0.4,0.3
SMILES,ssDAF-12 act,AHR activator,hgDAF-12 ag,DAX1 inh-1,DAX1 inh-2,hcDAF-12 act
Nc1nc2ncc(CNc3ccc(C(=O)N[C@@H](CCC(=O)O)C(=O)O)cc3)nc2c(=O)[nH]1,-1.7,-0.5,2.5,5.2*,0.9,0.8
N/C(=N\OC(=O)c1ccc(Cl)cc1)c1ccccn1,-1.3,-15.4,-1.9,-3.7,4.2*,4.9
CCOC(=O)c1c(C)[nH]c(N=Nc2ccccc2)c1C,-1.4,4.4,9.4,2.5,0.4,0.4
COc1cccc(CNC(=O)CCNS(=O)(=O)c2cccc3nsnc23)c1,-1.4,6.3,1.2,8.6*,0.4,0.0
CCOC(=O)c1cnn2c(C)cc(-c3ccccc3)nc12,-0.5,0.3,6.9,4.3*,2.4,4.0
O=C(COC(=O)c1c(F)cccc1Cl)NCC1CCCCC1,-0.9,-0.2,11.1*,1.1,0.1,-0.1
O=C(CN1CCN(S(=O)(=O)c2ccc(F)cc2)CC1)NC1CCCC1,-1.1,1.2,-0.4,0.0,2.4,-0.7
CC1CC(C)CN(S(=O)(=O)c2ccc(NC(=O)CN3CCCCCC3)cc2)C1 (configuration not stated),-1.0,.,3.6,-0.5,-0.6,-0.6
CCOc1ccc(N=Nc2c(C)[nH]n(-c3ccccc3)c2=O)cc1,-0.8,49.7*,-2.2,3.6,0.1,2.7
COc1ccc(NC(=O)N(CCCN(C)C)Cc2cc3cc(OC)ccc3[nH]c2=O)cc1,-1.2,-0.9,4.0,1.9,1.2,-1.2
CC(C)(C)c1ccc(-c2n[nH]c(=S)n2CCCN2CCOCC2)cc1,-0.8,3.5,0.2,-1.1,-0.3,-1.4
O=c1c2ccccc2[nH]c(=S)n1CCN1CCc2ccccc2C1,-1.4,35.0,-2.0,4.3*,0.3,-1.5
CC1(C)Nc2ccccc2C(=O)N1NC(=O)c1ccccc1,0.3,2.7,5.0,-0.4,1.1,5.7*
CC(C)c1nc2ccccc2n1CC(O)COC1CCCCC1 (configuration not stated),-1.4,0.6,-2.9,6.6*,0.1,-0.7
Cc1ccc(-n2ncc3c(NCc4cccnc4)ncnc32)cc1C,-0.8,-5.2,5.0,0.7,0.5,0.4
CC(=O)c1cccc(NC(=O)c2ccc(N(C)S(=O)(=O)c3ccc(C)cc3)cc2)c1,-1.6,47.9*,-2.1,-0.5,-4.1,-4.0
O=C(N1CCCCC1)C1(c2ccccc2)CCCCC1,-1.1,-1.8,-0.2,2.7,0.8,0.5
O=C(Nc1ccc(S(=O)(=O)N2CCOCC2)cc1)C1CCN(S(=O)(=O)c2ccc(F)cc2)CC1,-1.0,1.5,-1.5,-0.9,-2.2,-2.2
COc1cccc(/C=N/NC(=O)C(=O)NCc2cccnc2)c1O,-0.8,2.4,-0.1,-0.8,0.9,-3.0
COC(C(=O)Nc1ccc(F)cc1F)c1ccccc1 (configuration not stated),-0.8,1.0,-1.0,4.2*,0.0,-2.2
CCN(CC)CCCNC(=O)c1cc2c(=O)n(C)c3ccccc3c2n1C,-0.5,8.5,3.0,7.5*,3.4,3.2
COc1cc(/C=N/Nc2nc(-c3ccc(S(=O)(=O)N(C)C)cc3)cs2)ccc1O,-1.6,1.2,-1.6,-1.8,0.0,-2.3
COc1ccccc1CNC(=O)C/C(C)=N/NC(=O)Cc1ccc(Cl)cc1,-0.6,2.9,3.4,1.1,-0.1,1.1
Cn1nc(C(=O)Nc2cc(Cl)ccc2N2CCCC2)c2ccccc2c1=O,-1.1,63.7*,0.5,0.9,0.1,0.2
CC1CCN(c2nc3nonc3nc2Nc2ccc(F)cc2)CC1,-2.2,49.9*,-2.0,-1.0,-1.1,-1.1
O=C1c2ccccc2NC(c2ccc(-c3cccc(F)c3)o2)N1O (configuration not stated),-0.1,47.4*,9.1,2.7,2.7,4.6
